Assay [1] is described as follows: NCI Yeast Anticancer Drug Screen. Data for the rad50 strain (AID 155).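 Note: 0% = growth of vehicle-only cultures of the same strain.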 The note with it: S. cerevisiae rad50 strain growth inhibition, stronger effect = higher value. A digest of the protocol:
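Genetically altered yeast (DNA repair pathway); compound treatment; growth inhibition vs vehicle ctrl.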

A short description of assay [2]: NCI Yeast Anticancer Drug Screen. Data for the mec2-1 strain (AID 157). The following applies: S. cerevisiae mec2-1 strain, stronger effect = higher value. A digest of the protocol: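 Using mec2-1 yeast: add compound, measure growth, express inhibition versus vehicle-treated cultures.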
Assay [3] is described as follows: NCI Yeast Anticancer Drug Screen. Data for the sgs1 mgt1 strain (AID 161).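 Note: 0% = growth of cultures given vehicle only.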 The note with it: S. cerevisiae sgs1 mgt1 strain, stronger effect = higher value. A digest of the protocol: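 Yeast cells carrying a defined DNA-repair defect were exposed to test compounds. Growth inhibition was measured relative to vehicle-treated controls.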
Assay [4] in a line: NCI Yeast Anticancer Drug Screen. Data for the cln2 rad14 strain (AID 165).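 Note: 0% = growth equal to vehicle treated cultures.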 The following applies: S. cerevisiae cln2 rad14 strain, stronger effect = higher value. A digest of the protocol:
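Yeast strain cln2 rad14, bearing defects in cell cycle control and DNA repair, serves as the test system; values reflect growth inhibition compared with vehicle.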

Assay [5] can be described thus: NCI Yeast Anticancer Drug Screen. Data for the bub3 strain (AID 167). The note with it: S. cerevisiae bub3 mutant strain, stronger effect = higher value. A digest of the protocol: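 Yeast carrying a defined mutation is treated with each compound, and growth is compared with that of vehicle-exposed cells to give inhibition.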
A short description of assay [6]: NCI Yeast Anticancer Drug Screen. Data for the mlh1 rad18 strain (AID 175). The following applies: S. cerevisiae mlh1 rad18 strain growth inhibition, stronger effect = higher value. A digest of the protocol: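 Steps: expose repair-defective yeast to compound; measure growth; express inhibition against vehicle-treated controls.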
Where [7] appears, read: at 5.0 µM (retest, dose inferred, filed as 0.5).
Setting [8] is: at 50.0 µM (retest, dose inferred, filed as 5.0).

About 79,000 compounds went through this panel and 15% of them were active in at least one assay; those are over-represented in the sample as a whole. A number with no mark means an inactive call. Active and inactive are the calls of the source. Cut-off read from the data, not from the text of the source: active = growth inhibition above about 70%; inactive = the rest.

Experimental findings from PubChem BioAssay (NCI) are described below.

Take `CC1=NN(C(=O)c2ccc(Cl)cc2)C(=O)C1N=Nc1ccc(S(=O)(=O)Nc2ncccn2)cc1` (stereo not given): the growth inhibition was 61% in assay [1] (setting [7]); 93% (active) in assay [1] (setting [8]); 55.7% in assay [1] (at 50.0 µM); 4% in assay [2] (setting [7]); 51% in assay [2] (setting [8]); 13.2% in assay [2] (at 50.0 µM). In addition, the growth inhibition in assay [3] (setting [7]) is 11%; in assay [3] (setting [8]), 8%; in assay [3] (at 50.0 µM), 10.8%; in assay [4] (setting [7]), -6%; in assay [4] (setting [8]) it was 2%; in assay [4] (at 50.0 µM), 19.4%. Moreover, the growth inhibition in assay [5] (setting [7]) is -2%; in assay [5] (setting [8]) it was -8%; in assay [5] (at 50.0 µM), -6.7%.

For `COc1ccc(C(c2cc3c(cc2O)OCO3)N2CCOCC2)cc1OC` (stereo not given), the growth inhibition is -2% in assay [1] (setting [7]); 39% in assay [1] (setting [8]); 77.5% (active) in assay [1] (at 50.0 µM); -5% in assay [2] (setting [7]); 59% in assay [2] (setting [8]); 86.5% (active) in assay [2] (at 50.0 µM). In addition, the growth inhibition in assay [3] (setting [7]) was -2%; in assay [3] (setting [8]), 43%; in assay [3] (at 50.0 µM), 96.5% (active); in assay [4] (setting [7]), 0%; in assay [4] (setting [8]), 12%; in assay [4] (at 50.0 µM) it was 67.5%. The growth inhibition in assay [5] (setting [7]) is -5%; in assay [5] (setting [8]) it was 41%; in assay [5] (at 50.0 µM) it was 98% (active).

Consider `CC/C(=C(\CC)c1ccc(O)c(CN(C)C)c1)c1ccc(OC)cc1`, for which the growth inhibition is 9% in assay [1] (setting [7]); 87% (active) in assay [1] (setting [8]); 98.5% (active) in assay [1] (at 50.0 µM); 9% in assay [2] (setting [7]); 84% (active) in assay [2] (setting [8]); 86.3% (active) in assay [2] (at 50.0 µM). Also, the growth inhibition in assay [3] (setting [7]) is 12%; in assay [3] (setting [8]) it was 99% (active); in assay [3] (at 50.0 µM), 99.6% (active); in assay [4] (setting [7]) it was 0%; in assay [4] (setting [8]) it was 98% (active); in assay [4] (at 50.0 µM) it was 97.8% (active). In addition, the growth inhibition in assay [5] (setting [7]) is -28%; in assay [5] (setting [8]), 95% (active); in assay [5] (at 50.0 µM), 94.8% (active); in assay [6] (setting [7]) it was 3%; in assay [6] (setting [8]) it was 98% (active); in assay [6] (at 50.0 µM) it was 98.6% (active).

As to `Nc1ccc(C2CCC[C@H]2c2ccc(N)cc2)cc1` (stereo not given in full), the growth inhibition in assay [1] (setting [7]) is 0%; in assay [1] (setting [8]), 93% (active); in assay [1] (at 50.0 µM) it was 48.8%; in assay [2] (setting [7]), 15%; in assay [2] (setting [8]), 87% (active); in assay [2] (at 50.0 µM), 46.8%. Moreover, the growth inhibition in assay [3] (setting [7]) is 14%; in assay [3] (setting [8]), 90% (active); in assay [3] (at 50.0 µM) it was 53.2%; in assay [4] (setting [7]), 1%; in assay [4] (setting [8]), 66%; in assay [4] (at 50.0 µM), 39.6%. For the same compound, the growth inhibition was -3% in assay [5] (setting [7]); 81% (active) in assay [5] (setting [8]); 58.6% in assay [5] (at 50.0 µM); 21% in assay [6] (setting [7]); 95% (active) in assay [6] (setting [8]); 49.1% in assay [6] (at 50.0 µM).

Take `N#CSCc1c(Cl)cccc1Cl`: the growth inhibition in assay [1] (setting [7]) was 57%; in assay [1] (setting [8]), 59%; in assay [1] (at 50.0 µM), 81.7% (active); in assay [2] (setting [7]), 40%; in assay [2] (setting [8]), 48%; in assay [2] (at 50.0 µM), 75.8% (active). Moreover, the growth inhibition in assay [3] (setting [7]) is 18%; in assay [3] (setting [8]), 92% (active); in assay [3] (at 50.0 µM), 82.7% (active); in assay [4] (setting [7]), 68%; in assay [4] (setting [8]), 94% (active); in assay [4] (at 50.0 µM), 64.5%. The growth inhibition in assay [5] (setting [7]) is 64%; in assay [5] (setting [8]), 95% (active); in assay [5] (at 50.0 µM) it was 79.1% (active).

For `CCCCCCCC1SCC(=O)N1c1nncs1` (stereo not given), the growth inhibition is -11% in assay [1] (setting [7]); 96% (active) in assay [1] (setting [8]); -10.8% in assay [1] (at 50.0 µM); 0% in assay [2] (setting [7]); 65% in assay [2] (setting [8]); -20.4% in assay [2] (at 50.0 µM). Further, the growth inhibition in assay [3] (setting [7]) is 0%; in assay [3] (setting [8]), 95% (active); in assay [3] (at 50.0 µM), 1.45%; in assay [4] (setting [7]) it was -5%; in assay [4] (setting [8]), 80% (active); in assay [4] (at 50.0 µM), 3.1%. For the same compound, the values for the growth inhibition in assay [5] (setting [7]), in assay [5] (setting [8]) and in assay [5] (at 50.0 µM) were 19%, 95% (active) and 2.9%, respectively.

Take `O=C1NC2(C=Cc3c(ccc4ccccc34)O2)Oc2ccccc21` (stereo not given): the growth inhibition in assay [1] (setting [7]) was -12%; in assay [1] (setting [8]), -8%; in assay [1] (at 50.0 µM), 44.5%; in assay [2] (setting [7]), -16%; in assay [2] (setting [8]) it was -7%; in assay [2] (at 50.0 µM), 10%. The growth inhibition in assay [3] (setting [7]) is 6%; in assay [3] (setting [8]), 11%; in assay [3] (at 50.0 µM), 34%; in assay [4] (setting [7]), 31%; in assay [4] (setting [8]), 48%; in assay [4] (at 50.0 µM), 24.4%. Further, the growth inhibition was 4% in assay [5] (setting [7]); -8% in assay [5] (setting [8]); 7.65% in assay [5] (at 50.0 µM); -3% in assay [6] (setting [7]); 3% in assay [6] (setting [8]); 62% in assay [6] (at 50.0 µM).

`CCC(c1ccc(O)c(C2CCCCC2)c1)C(CC)c1ccc(OC(=O)c2ccccc2)c(C2CCCCC2)c1` (stereo not given): the growth inhibition in assay [1] (setting [7]) is 0%; in assay [1] (setting [8]), -2%; in assay [1] (at 50.0 µM), -16.8%; in assay [2] (setting [7]) it was -21%; in assay [2] (setting [8]) it was 10%; in assay [2] (at 50.0 µM), -10.8%. Further, the growth inhibition is -11% in assay [3] (setting [7]); 11% in assay [3] (setting [8]); -17.1% in assay [3] (at 50.0 µM); -4% in assay [4] (setting [7]); -8% in assay [4] (setting [8]); 26.8% in assay [4] (at 50.0 µM). Further, the growth inhibition is 0% in assay [5] (setting [7]); -6% in assay [5] (setting [8]); 1.15% in assay [5] (at 50.0 µM); -14% in assay [6] (setting [7]); -9% in assay [6] (setting [8]); -8.9% in assay [6] (at 50.0 µM).

Take `CCOC(=O)NC(NC(=O)OCC)C(=O)Nc1cccc2c(OC(=O)C(NC(=O)OCC)NC(=O)OCC)c(N=Nc3ccc(S(=O)(=O)Nc4nccs4)cc3)cc(N=Nc3ccc(S(=O)(=O)Nc4nccs4)cc3)c12` (tested in a mixture with another compound): the growth inhibition in assay [1] (setting [7]) was 94% (active); in assay [1] (setting [8]) it was 43%; in assay [1] (at 50.0 µM) it was 78.7% (active); in assay [2] (setting [7]), 97% (active); in assay [2] (setting [8]) it was 59%; in assay [2] (at 50.0 µM), 74.9% (active). The growth inhibition in assay [3] (setting [7]) was 96% (active); in assay [3] (setting [8]), 58%; in assay [3] (at 50.0 µM), 65.8%; in assay [4] (setting [7]), 95% (active); in assay [4] (setting [8]), 70% (active); in assay [4] (at 50.0 µM), 70.3% (active). Further, the growth inhibition in assay [5] (setting [7]) is 95% (active); in assay [5] (setting [8]), 59%; in assay [5] (at 50.0 µM), 61.8%; in assay [6] (setting [7]) it was 88% (active); in assay [6] (setting [8]), 29%; in assay [6] (at 50.0 µM) it was 83.1% (active).

On to `O=C(O)C(CS)Nc1c2ccccc2nc2ccccc12` (stereo not given), for which the growth inhibition was 17% in assay [1] (setting [7]); 88% (active) in assay [1] (setting [8]); 88.6% (active) in assay [1] (at 50.0 µM); 10% in assay [2] (setting [7]); 64% in assay [2] (setting [8]); 39.5% in assay [2] (at 50.0 µM). Further, the growth inhibition is 11% in assay [3] (setting [7]); 76% (active) in assay [3] (setting [8]); 65% in assay [3] (at 50.0 µM); 17% in assay [4] (setting [7]); 47% in assay [4] (setting [8]); 68.5% in assay [4] (at 50.0 µM). Also, the growth inhibition in assay [5] (setting [7]) was -5%; in assay [5] (setting [8]) it was 71% (active); in assay [5] (at 50.0 µM) it was 37.5%.
